Hits are enriched below; roughly 12% of the tested compounds scored in any of these assays.
Cycloheximide cs – affects cycloheximide protein synthesis inhibition readout, counter-screen; AID 2314; cell reporter, cycloheximide protein synthesis inhibition counterscreen; hit rate 12% among 300,000; max response, %; in the data active = max response mostly above about 13%, no sharp cut-off; inactive = mostly below about 14%; also: read at 38.3 µM for the half of the compounds with a filed dose; 0% is about no effect
Sm TGR inh – blocks Schistosoma mansoni thioredoxin glutathione reductase; hit rate 3% among 360,000; purified TGR, DTNB reduction, TNB absorbance 405 nm; Q962Y6; Potency, µM (doses to about 114 µM), inactives show at the highest dose activity change, negative = inhibition, most hits filed as inhibitors; active = well fitted inhibition curve with a large enough effect; inconclusive = small, poorly fitted or top-dose-only effect; inactive = no such curve, though single readings can be large or run the other way; also: potency is read from the fitted curve at half-maximal effect; % is scaled to controls: 0 for no effect and ±100 for the full control effect; nearly all actives have a fitted effect of over 60% in size
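Kinetic colorimetric format: TGR-catalysed, NADPH-driven DTNB reduction monitored via TNB absorbance. Enzyme dispensed at 20 nM; compound exposure 15 min at room temperature before reaction start.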
FMDV inh – blocks foot and mouth disease virus; FMDV antiviral cell-based qHTS; AID 1159524; Potency, µM (top dose mostly 57.9 µM), inactives show at the top dose activity change, negative = inhibition, most hits filed as inhibitors; hit rate 1.2% among 410,000; calls by dose curve; tested in HEK293T cells; also: read-out not given here; potency is read from the fitted curve at half-maximal effect; % is scaled to controls: 0 for no effect and ±100 for the full control effect; nearly all actives have a fitted effect of over 45% in size
Shiga inhibitor – Shiga toxin inhibition; Vero cells, Shiga toxin protein synthesis inhibition reporter; inhibition, % at 38.7 µM; hit rate 9.2% among 290,000; in the data active = inhibition mostly above about 28%, no sharp cut-off; inactive = mostly below about 43%; also: 0% is about no effect
The depositor's hits bear a star; u = inconclusive; x = no result given.

SMILES	Cycloheximide cs	Sm TGR inh	FMDV inh	Shiga inhibitor
C#CCNC(=O)/C=C/c1ccc(OC)cc1	40*	2%	34%	59*
N#Cc1ccsc1NC(=O)CN(Cc1ccccc1)Cc1ccccc1	15	-8%	u	13
Cc1ccc(CC(=O)Nc2cc(C)ccn2)cc1	16	-4%	29%	17
O=C(c1cc(-c2ccccc2)nc2ccccc12)N1CCOCC1	-6	-8%	-23%	-11
COc1cc(-c2ccc3c(=O)c4ccccc4n(C)c3c2)cc(OC)c1OC	11*	-17%	u	16
CCOC(=O)C1CCCN(Cc2ccc(OCc3ccccc3)c(OC)c2)C1 (stereo not given)	18*	-19%	12%	x
CCOc1ccc(-c2nonc2NC(=O)c2ccccc2C)cc1	x	2%	-16%	x
COc1ccc(/C=C/C(=O)NCCc2nc3ccccc3[nH]2)cc1	16*	28%	10%	20
COc1ccc(-c2nc3ccccc3s2)cc1	16*	x	-78%	18
CSC1=NSC2=NC(=O)/C(=C/c3coc4ccccc4c3=O)C(=N)N12	17	-26%	u	47*
Cc1cc(C)nc(N/N=C/c2ccccc2OCc2ccc([N+](=O)[O-])cc2)n1	13	7%	-15%	59*
CC1(C)Cc2c(C#N)c(NCCO)nc(-c3ccco3)c2CO1	1	3.5µM*	-18%	-15
CCn1ccnc1CN(C)Cc1nc(-c2ccccc2)no1	35*	5%	22%	55*
Cc1cc(I)ccc1Nc1c(C(=O)NOCC2CC2)cc(F)c(F)c1F	17*	x	u	58*
Cc1cc(C)cc(N2C(=O)CSC23C(=O)N(Cc2c(F)cccc2Cl)c2ccccc23)c1 (stereo not given)	x	-4%	-27%	x
CCn1c(C)cc(O)c(C(=O)Nc2cccc(Cl)c2)c1=O	-7	-9%	-9%	6
CCC(NC(=O)c1ccccc1NC(=O)C(C)(C)C)C(=O)N1CCCC1 (stereo not given)	-7	-2%	6%	-13
CC(C)Cc1nn2c(=O)cc(COC(=O)c3ccc(NC(=O)CCc4ccccc4)cc3)nc2s1	x	3%	11%	x
Cc1nn(-c2nc(-c3ccc(F)cc3)cc(C(F)(F)F)n2)c(C)c1Br	x	16%	u	x
COc1ccc(C(=O)OCc2cc(=O)n3nc(-c4cccs4)sc3n2)cc1	x	0%	-11%	x
CN(C)C(=O)c1cccc(-c2cnc3c(NC=O)cc(-c4cccc(F)c4)cn23)c1	x	x	0%	x
O=C(Nc1cccc(Cl)c1N1CCCC1)c1cc2ccccc2o1	28*	5%	-12%	29*
O=C(O)c1ccc(N/N=C/c2ccc3nccnc3c2)cc1	-6	7%	7.1µM*	-23
O=C(N/N=C/c1ccc(-c2ccccc2[N+](=O)[O-])o1)c1cncc(Br)c1	1	-14%	-21%	-2
N#CC(C#N)=NNc1ccc(-n2ccc(C(F)(F)F)n2)cc1	16*	u	u	42
SMILES	Cycloheximide cs	Sm TGR inh	FMDV inh	Shiga inhibitor
Cc1ccccc1NC(=O)c1ccc(S(=O)(=O)C(F)F)cc1	18*	0%	-23%	-3
Cc1cc(C)n(-c2ccc(OCC(=O)O)nn2)n1	6	-3%	-15%	-13
CCc1ccc(-c2cc(C)no2)cc1S(=O)(=O)Nc1cc(C)on1	-3	3%	21%	14
O=C(Sc1ccc(Cl)cc1)c1cccc(Cn2cc(C(F)(F)F)ccc2=O)c1	1	20µM*	2%	-6
O=C(/C=C/c1ccc([N+](=O)[O-])cc1)NCc1ccco1	20	-32%	1%	27*
Cc1cc(NC(=O)c2noc3c2CCc2ccccc2-3)no1	-2	0%	42%	7
COc1cc(C2N(Cc3ccccc3)CCN2Cc2ccccc2)ccc1OC(C)=O	1	-10%	1%	-11
CC(=O)Nc1cccc(C(=O)N/N=C/c2cccnc2)c1	2	9%	32%	22
Cc1ccc(CNC(=O)Nc2cc(C(=O)NCc3cccc(F)c3)ccc2N2CCCC2)cc1	x	3%	-21%	x
O=C(NCC1CCCO1)c1cccc(Oc2ccc([N+](=O)[O-])cc2)c1 (stereo not given)	24*	0%	u	50*
CC(=O)Nc1cccc(NC(=O)COc2ccc3c(c2)OCO3)c1	27*	3%	57%	60*
CC(C)(C)c1ccc(-c2nn(CCC#N)cc2/C=N/O)cc1	6	15%	-5%	46
Cc1c(CCNC(=O)c2ccc(C(C)(C)C)cc2)sc2nc(-c3ccc(F)cc3)nn12	x	6%	-1%	x
